# Bioassay records (PubChem BioAssay)
# This is a sample that favours compounds with a hit; in the whole collection about 1.2% have one here.
# HTT aggregate – reduces HttQ103-GFP aggregates in PC12 cells. PC12 HttQ103-GFP aggregates, Acumen cytometry, 40 h. 220,000 tested, 1.1% active. Potency, µM (series often up to 46.1 µM), without a hit: top-dose activity change, negative = inhibition, hits mostly inhibitors. AID 1688; further: potency means the concentration at half of the fitted maximal effect; on the % scale 0 is the no-effect control and ±100 the full control effect; nearly all actives have a fitted effect of over 60% in size
#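 Compounds (qHTS titration) were added to PC12 cells expressing an ecdysone-driven HTT exon 1 Q103–GFP fusion after induction with 100 nM tebufenozide. Aggregate formation was measured as GFP objects in cell lysates.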
# GLA inh pH 4.5 – alpha-galactosidase A (human) inhibition, pH 4.5 | P06280 | purified enzyme, 4-MU-alpha-Gal fluorescence, pH 4.5 | activity change, negative = inhibition, % at 105 µM | 230,000 tested, under 10 active | AID 1467;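 further: 0% = full activity with enzyme and -100% = basal without enzyme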
# Target sequence (P06280 whole entry, looked up): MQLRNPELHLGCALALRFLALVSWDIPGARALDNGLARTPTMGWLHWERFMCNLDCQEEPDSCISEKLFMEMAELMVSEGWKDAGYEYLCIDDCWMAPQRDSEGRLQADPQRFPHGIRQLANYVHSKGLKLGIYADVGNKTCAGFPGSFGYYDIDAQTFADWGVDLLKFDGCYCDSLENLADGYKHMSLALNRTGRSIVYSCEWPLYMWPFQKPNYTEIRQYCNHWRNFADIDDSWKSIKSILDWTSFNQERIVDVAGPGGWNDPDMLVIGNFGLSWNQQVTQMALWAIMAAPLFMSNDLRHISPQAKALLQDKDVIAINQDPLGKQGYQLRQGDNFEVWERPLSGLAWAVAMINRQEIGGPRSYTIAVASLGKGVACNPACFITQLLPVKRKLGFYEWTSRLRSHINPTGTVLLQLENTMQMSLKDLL
# HTT cytoprotect – cytoprotection in Huntington HTT-Q103 PC12 cell model. Potency, µM (highest dose often 56.4 µM), for inactives: cytoprotection (ATP increase), usual class: activators. AID 1471. PC12 HTT-Q103 induced, cytoprotection, ATP luminescence, 40 h. 230,000 tested, 0.14% active; further: potency means the concentration at half of the fitted maximal effect; % of control where 0% means no effect; nearly all actives have a fitted effect of over 45% in size
#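 ATP quantification (ATPlite) reports survival of PC12 cells in which tebufenozide, 100 nM final, switches on Htt exon 1 with 103 glutamines linked to GFP; compounds are titrated.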
# PKM2 act – increases activity of human pyruvate kinase M2; purified PKM2, Kinase-Glo ATP luminescence, activation; response scale: 0% is enzyme alone, no compound; Potency, µM (doses to about 57.5 µM), without a hit: top-dose activation, hits mostly activators; 260,000 tested, 0.34% active; AID 1631; further: potency means the concentration at half of the fitted maximal effect; on the % scale 0 is the no-effect control and ±100 the full control effect; nearly all actives have a fitted effect of over 55% in size
#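 hPK-M2, >95% pure; 0.1 mM ADP / 0.5 mM PEP final; imidazole pH7.2 buffer w/ 7 mM MgCl2, 50 mM KCl; 1 h RT; Kinase-Glo lum. Intermediate enzyme activity for dual inhibitor/activator qHTS.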
# aGal spleen mod – alpha-galactosidase A (human) modulation. Potency, µM (highest dose often 80 µM), inactives show at the top dose activity change, negative = inhibition, actives largely listed as inhibitors. human spleen homogenate, 4MU-alpha-Gal fluorescence, 40 min. 240,000 tested, 0.008% active. P06280. AID 2107;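 further: potency means the concentration at half of the fitted maximal effect; 0% = enzyme with vehicle and -100% = no enzyme basal signal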
#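 Fluorogenic readout (Ex 365/Em 440 nm) of 4-methylumbelliferone released from 1 mM 4-MU-alpha-galactoside by spleen homogenate, 40 min at 37C, pH 5.0. Data normalized to no-enzyme and enzyme controls; Hill-equation AC50 from compound titrations.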
# HeLa tox – HeLa cytotoxicity, CellTiter-Glo readout. 230 tested, under 10 active. shares compounds with PKM2 act. HeLa viability, CellTiter-Glo ATP luminescence, 24 h. AID 1898. activity change, negative = cytotoxicity, % at 57.5 µM; further: % of control where 0% means no effect
# Active calls of the source: *; ? = inconclusive; . = no result shown; [ ] = remark or other dose. The call rests on the fitted dose curve; in most records, active means well fitted curve in the direction sought with a large enough effect; inconclusive means small, poorly fitted or top-dose-only effect, or another doubt; inactive means no such curve, though single readings can be large; an effect the other way counts as inactive or inconclusive.
SMILES,HTT aggregate,GLA inh pH 4.5,HTT cytoprotect,PKM2 act,aGal spleen mod,HeLa tox
Fc1ccccc1Cn1nnc2c(-n3ccnc3)ncnc21,-13%,-1,1%,1.1µM*,-6%,0
Cc1cc2c(s1)c1cnn(-c3ccccc3)c(=O)c1n2C,.,.,.,.,.,3
COc1cc2cc(C#N)c(SCC(=O)Nc3cc(C)on3)nc2cc1OC,.,.,.,0.22µM*,.,-5
O=S(=O)(c1ccc2c(c1)OCO2)N1CCN(S(=O)(=O)c2c(F)cccc2F)CC1,.,.,.,.,.,?
CCOC(=O)c1ccc(NC(=S)NCCC2=CCCCC2)cc1,-5%,2,-2%[10 µM],-4%,-6%,.
[O-][n+]1c(CN2CCCCC2)nc2cccc3c2c1-c1ccccc1-3,.,.,-2%[10 µM],.,.,.
COC(=O)NC(CC(C)=O)c1ccc(F)cc1 (configuration not stated),.,.,-14%[10 µM],.,-1%[17.5 µM],.
O=S(=O)(c1ccc2c(c1)OCCO2)N1CCN(S(=O)(=O)c2c(F)cccc2F)CC1,.,.,.,.,.,?
Cc1cc2c(s1)c1cnn(Cc3ccccc3)c(=O)c1n2C,.,.,.,.,.,3
CC1(OC(=O)C2CCCC2)C(=O)C=C2C=C(c3ccsc3)N(c3ccc(CO)cc3)C=C2C1=O (configuration not stated),.,-4,22%[10 µM],-7%[11.5 µM],-3%[17.5 µM],.
O=C(NNC(=S)NCc1ccccc1)c1ccccc1OC(F)F,-3%,1,.,-7%,3%,.
O=C(c1ccncc1)N1CCC2(CC1)CN(c1ncccn1)C2,.,.,-11%,.,13%,.
C[C@@H](C1[C@@H](O)CC2C3C=CC4C[C@@H](O)CC[C@]4(C)[C@H]3CC[C@@]21C)[C@@H]1CCCCN1 (some centres not stated),.,-7,1%,.,3%,.
Cn1c(SCC(=O)Nc2ccc(Cl)cn2)nnc1C1CC1,.,.,.,0%,.,.
COCC(=O)N1CCC[C@@]2(CCN(Cc3ccc(C#N)cc3)C2)C1,.,.,-33%,.,5%,.
Cc1cc2c(s1)c1cnn(Cc3ccc(F)cc3F)c(=O)c1n2C,.,.,.,.,.,5
C=CC[C@](C)(O)c1ccccc1,.,-1,3%,.,4%,.
CCC1=C(C[C@H]2NCCc3ccccc32)C[C@@H]2c3cc(OC)c(OC)cc3CCN2C1,.,.,-49%[10 µM],.,.,.
O=C(O)CCCC[C@H]1CCSS1,.,.,-1%[1.9 µM],.,.,.
Cc1cccc(NC(=O)COC(=O)c2ccc3c(=O)n4c(nc3c2)CCC4)c1,1%,6,14%[10 µM],-3%,-3%,.
CCOc1ccc(NC2=C(OC)C(=O)c3ccccc3C2=O)cc1,?,-5,-60%[10 µM],-7%,4%,.
CCCN(CCc1ccccc1)[C@H]1CCc2c(O)cccc2C1,.,.,31%[1.9 µM],.,.,.
COc1ccccc1NC(=O)c1[nH]c(C)c(C(C)=O)c1C,9%,2,-6%[10 µM],7%,-13%,.
c1ccc(-c2nn3c(Cn4cnc5ccccc54)nnc3s2)cc1,-16%,-5,7%[10 µM],3.2µM*,-4%,2
CCOc1cc(-c2noc(CCC(=O)Nc3cccnc3)n2)ccc1OC,4%,10,-10%,1.4µM*,-15%,-4
O=S(=O)(c1c(F)cccc1F)C1CCN(S(=O)(=O)c2ccc3c(c2)OCCO3)CC1,.,.,.,.,.,-9
COc1ccccc1N(CC(=O)N1CCC(C(N)=O)CC1)S(=O)(=O)c1ccccc1,.,.,.,-5%,.,.
Cn1c(=O)c2c(nc(/C=C\c3cccc(Cl)c3)n2C)n(C)c1=O,.,.,-6%[1.9 µM],.,.,.
COc1ccc(CNc2ncnc3ccc(-c4ccccc4OC)cc23)c(OC)c1,.,.,-17%,.,7%,.
C[C@H]1CN(S(=O)(=O)c2ccc3c(c2)OCCO3)CCN1S(=O)(=O)c1c(F)cccc1F,.,.,.,.,.,4
